# Test results from PubChem BioAssay (EPA / NIEHS).
# Results filed as inconclusive are left out. Calls of active or inactive are those of the source. Rule for the calls, unless noted: active = hit-call score of the fitted dose curve at least 0.9, where 1 is the maximum; inconclusive = response in the unintended direction; inactive = score below 0.9.
# How the values were obtained:
# [1] = CEETOX_H295R_MTT_cell_viability: Viability Assessment in the CeeTox HT-H295R MTT Assay (AID 2283718; active = hit-call score of the fitted dose curve at least 0.9, where 1 is the maximum; inactive = score below 0.9;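 for AC50: curve fitted both ways so AC50 may mark viability loss or gain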)
# Outline: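 MTT reduction (0.5 mg/ml, 4 h at 37 C; absorbance at 570 and 650 nm) gave viability as background-corrected percent change versus controls. H295R cells had 48 h forskolin (10 uM) prestimulation, then 48 h chemical exposure at 0.1% DMSO.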
# [2] = ACEA_AR_antagonist_AUC_viability: ACEA Biosciences xCELLigence Real-Time Cell Analysis on Androgen Receptor Antagonism for Viability (AID 2283776);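 note: 22Rv1 human prostate cancer cells growing on impedance electrode plates; area under impedance growth curve at 80 h after dosing as viability; hits lower the growth signal relative to DMSO meaning cytotoxicity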
# Outline: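 Impedance read-out (RT-CES): area under growth curve at 80 h post-dose, loss of signal scored vs DMSO baseline. 22Rv1 cells; 8-pt 1:4 series, top 100 uM final, ≤0.5% DMSO; biological duplicate.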
# [3] = ACEA_ER_AUC_viability: ACEA Biosciences xCELLigence Real-Time Cell Analysis on Estrogen Receptor Agonism for Viability (AID 2283782);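 note: continuous compound exposure with impedance area under curve over 80 h; hit means loss of impedance signal meaning reduced cell growth or viability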
# Outline: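 T-47D; phenol red-free RPMI1640 + 10% CS-FBS; 8 conc., 1:4 serial, max 100 uM final, ≤0.5% DMSO; n = 2; continuous exposure; impedance monitored to 80 h post-dose; AUC vs DMSO.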
# [4] = ACEA_AR_agonist_AUC_viability: ACEA Biosciences xCELLigence Real-Time Cell Analysis on Androgen Receptor Agonism for Viability (AID 2283775);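 for AC50: viability read 80 hours after compound addition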
# Outline: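 Read-out is area under the impedance curve at 80 h post-dose in 22Rv1 cells, with DMSO as baseline and signal loss taken as reduced viability. Compounds ran in duplicate from 100 uM final.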
smiles,measurement,setting,value
CCCCCC(=O)O[C@]1(C(C)=O)CC[C@H]2[C@@H]3CCC4=CC(=O)CC[C@]4(C)[C@H]3CC[C@@]21C,AC50,[1],13400 nM (active)
same,AC50,[2],416 nM (active)
same,AC50,[3],49800 nM (active)
OCC=Cc1ccccc1,outcome,[1],inactive
same,outcome,[4],inactive
same,outcome,[2],inactive
CC=CC(=O)C1=C(C)C=CCC1(C)C,outcome,[1],inactive
same,outcome,[3],inactive
CC(=O)CC(=O)N(C)C,outcome,[4],inactive
same,outcome,[2],inactive
COC(=O)c1cccc(C(=O)OC)c1,outcome,[1],inactive
same,outcome,[4],inactive
same,outcome,[2],inactive
CC(=O)Oc1c(C)c(C)c2c(c1C)CC[C@@](C)(CCC[C@H](C)CCC[C@H](C)CCCC(C)C)O2,outcome,[4],inactive
CCCCCCCCCCOC(=O)c1ccccc1C(=O)OCCCCCCCC,outcome,[1],inactive
same,outcome,[4],inactive
same,outcome,[2],inactive
CC(=N[Si](C)(C)C)O[Si](C)(C)C,outcome,[1],inactive
same,outcome,[3],inactive
NC(=O)c1cccnc1,outcome,[4],inactive
c1ccc(OCCOc2ccccc2)cc1,outcome,[1],inactive
same,outcome,[4],inactive
same,outcome,[2],inactive
same,outcome,[3],inactive
COc1ccc2[nH]cc(CCNC(C)=O)c2c1,outcome,[1],inactive
same,outcome,[4],inactive
same,outcome,[3],inactive
CCOCC(C)O (configuration not stated),outcome,[4],inactive
same,outcome,[2],inactive
CCCCCCCCCOS(=O)(=O)O,outcome,[4],inactive
same,outcome,[2],inactive
CC(=O)c1ccc2ccccc2c1,outcome,[1],inactive
same,outcome,[4],inactive
same,outcome,[2],inactive
NCCN1CCNCC1,outcome,[4],inactive
C=CC(C)CCCC(C)(C)O (configuration not stated),outcome,[4],inactive
COC(=O)C(C)Oc1ccc(Oc2ncc(C(F)(F)F)cc2Cl)cc1 (configuration not stated),outcome,[1],inactive
same,outcome,[4],inactive
same,outcome,[2],inactive
same,outcome,[3],inactive
CCCCOCCOCCOCCO,outcome,[4],inactive
same,outcome,[2],inactive
C1=COCCC1,outcome,[4],inactive
same,outcome,[2],inactive
same,outcome,[3],inactive
COc1cc(OC)c2ccc(=O)oc2c1,outcome,[1],inactive
same,AC50,[4],940 nM (active)
same,AC50,[2],250 nM (active)
CC(C)(CO)CO,outcome,[4],inactive
same,outcome,[2],inactive
same,outcome,[3],inactive
CCC(C)C1CCCCC1=O (configuration not stated),outcome,[4],inactive
same,outcome,[2],inactive
same,outcome,[3],inactive
CC(CCO)CC(C)(C)C (configuration not stated),outcome,[4],inactive
same,outcome,[2],inactive
same,outcome,[3],inactive
CCCCN(CCCC)CCCCCCN(CCCC)CCCC,outcome,[4],inactive
same,outcome,[3],inactive
CCCC[N+](C)(CCCC)CCCC,outcome,[4],inactive
same,outcome,[3],inactive
CC(O)CN (configuration not stated),outcome,[4],inactive
same,outcome,[2],inactive
same,outcome,[3],inactive
C1CCCNCC1,outcome,[2],inactive
CCCCCCCC(=O)N(C)C,outcome,[2],inactive
CCCCOCCOC(=O)c1ccccc1C(=O)OCCOCCCC,outcome,[3],inactive
CCC(C)(CCCC(C)C)OC(C)=O (configuration not stated),outcome,[4],inactive
same,outcome,[3],inactive
FC(F)(F)c1ccc(Cl)c(Cl)c1,outcome,[4],inactive
same,outcome,[3],inactive
C=CCCCCCCCCC(=O)OCC,outcome,[4],inactive
same,outcome,[2],inactive
same,outcome,[3],inactive
CC1COC(=O)O1 (configuration not stated),outcome,[2],inactive
same,outcome,[3],inactive
c1ccc2c(c1)-c1ccc3ccc4cccc5cc-2c1c3c45,outcome,[3],inactive
